From PubChem BioAssay
Sampled rows, rich in hits. Any-hit rate of the full collection: about 2.4%.
ATXN viability = cell viability loss in ATXN counter-screen; 0.49% of 400,000 active; S2 cells (HEK-293 line with an ATXN2-luciferase reporter) viability, CellTiter-Fluor protease fluorescence, 24 h; AID 651635; Potency, µM (titrated, usually from 56.7 µM), hits mostly cytotoxic; further: nearly all actives have a fitted effect of over 40% in size
TGFb inhibitor = inhibitors of TGF-b signaling; 1.2% of 410,000 active; Potency, µM (doses to about 46.1 µM), actives largely listed as inhibitors; HepG2 CAGA-GFP TGF-b/SMAD3 reporter, GFP fluorescence, 18 h; TGF-beta stimulated, 500 pg/mL final; further: nearly all actives have a fitted effect of over 65% in size
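Read-out: total well GFP (ex488/em500-530) summed from mean per-cell fluorescence. Cells: HEPG2 CAGA-GFP, 1% FBS DMEM, 18 h at 37 degrees C with 500 pg/mL final TGF-beta. Unstimulated wells served as the full-inhibition control; stimulated DMSO wells = 0%.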
ATXN2 expr inh = reduces ATXN2 reporter expression in HEK-293 cells | HEK-293 ATXN2-luciferase reporter, luminescence, 24 h | Potency, µM (highest dose often 57 µM), most hits filed as inhibitors | 0.72% of 360,000 active; further: nearly all actives have a fitted effect of over 55% in size
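ATXN2-luciferase reporter cells (luciferase flanked by upstream and downstream ATXN2 gene portions) were treated 24 h at 37 °C with compounds at up to 57 uM. SteadyGlo luminescence gave expression; GF-AFC fluorescence gave viability.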
Apoferritin bind = binds horse apoferritin like a general anesthetic; P02791; apoferritin/1-aminoanthracene competitive binding, fluorescence; Potency, µM (series often up to 77.5 µM), most hits filed as inhibitors; 0.074% of 350,000 active; further: nearly all actives have a fitted effect of over 20% in size
Target sequence (P02791 2-175 limits assumed): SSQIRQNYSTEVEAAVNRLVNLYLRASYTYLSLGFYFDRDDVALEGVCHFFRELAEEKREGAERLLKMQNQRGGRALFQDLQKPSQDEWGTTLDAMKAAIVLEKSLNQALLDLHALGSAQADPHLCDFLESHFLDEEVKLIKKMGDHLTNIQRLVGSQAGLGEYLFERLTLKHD
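Concentration-response curves derived by four-parameter Hill fitting of normalized fluorescence, where compounds displaced 1-AMA from 10 uM horse apoferritin following a brief 10 min room-temperature incubation; propofol titration acted as positive control.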
HepG2 viability = counter-screen for TGF-b inhibitors: cytotoxicity in HepG2 cells. HepG2 CAGA-GFP viability, ATP luminescence, 18 h. Potency, µM (highest dose often 46.1 µM), most hits filed as cytotoxic. 0.76% of 410,000 active. AID 588856
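HepG2 CAGA-GFP cells (1000/well, DMEM with 1% FBS) received compound, then TGF-beta at 500 pg/mL final, and were incubated 18 hours at 37 degrees C. Viability was read by CellTiter-Glo luminescence. Media-only wells were set as complete cell-killing and DMSO as no toxicity.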
Of the large screens only hits and unclear results are named; the others gave an inactive call. The call rests on the fitted dose curve; in most records, active means well fitted curve in the direction sought with a large enough effect; inconclusive means small, poorly fitted or top-dose-only effect, or another doubt; inactive means no such curve, though single readings can be large; an effect the other way counts as inactive or inconclusive.

COC(=O)c1ccc2c(c1)C(C)(C)C(/C=C/c1ccccc1O)=[N+]2C	ATXN viability 7.9µM, TGFb inhibitor inconclusive, ATXN2 expr inh 3.5µM, Apoferritin bind inconclusive, HepG2 viability 6.3µM
O=C1C=C(Nc2ccccc2C(=O)O)c2ccccc2C1=O	TGFb inhibitor inconclusive, HepG2 viability 15.8µM
O=S(=O)(NCC(Nc1ccc(Cl)cc1)c1ccccc1)c1ccc(Cl)cc1 (stereo not given)	TGFb inhibitor 13µM, ATXN2 expr inh inconclusive
O=C(N/N=C/c1ccc(O)cc1O)c1ccc(NC(=O)C2CCCCC2)cc1	ATXN viability inconclusive, TGFb inhibitor inconclusive, ATXN2 expr inh 5.6µM, Apoferritin bind inconclusive
Cc1ccc(CNCC(O)(c2ccccc2)c2ccc(Cl)cc2)cc1 (stereo not given)	ATXN viability inconclusive, TGFb inhibitor inconclusive, ATXN2 expr inh inconclusive
CCn1c2ccccc2c2cc(NC(=O)COC(=O)c3ccccc3O)ccc21	ATXN2 expr inh inconclusive
COc1ccc(-n2c(CNC(=O)c3c(-c4ccccc4)noc3C)nnc2SC)cc1	none (no result: TGFb inhibitor, ATXN2 expr inh, Apoferritin bind, HepG2 viability)
Cc1occc1C(=O)Nc1cccc(C(F)(F)F)c1	none
Cc1ccc(S(=O)(=O)NCC(Nc2cccc(Cl)c2)c2ccccc2)cc1 (stereo not given)	TGFb inhibitor 11µM, ATXN2 expr inh inconclusive, HepG2 viability 18µM
COc1ccc(CNCC(O)(c2ccccc2)c2ccc(Cl)cc2)cc1 (stereo not given)	TGFb inhibitor inconclusive, ATXN2 expr inh inconclusive, HepG2 viability 16µM
Cn1c(NCc2ccncc2)nc2cc(-c3ccsc3)sc2c1=O	TGFb inhibitor inconclusive (no result: Apoferritin bind)
COc1cc(NS(=O)(=O)c2ccc([N+](=O)[O-])cc2)c2ncccc2c1	none (no result: ATXN viability, TGFb inhibitor, ATXN2 expr inh, HepG2 viability)
CCc1cccc(C)c1NC(=S)NCCc1c(C)[nH]c2ccc(C)cc12	TGFb inhibitor 12.6µM, ATXN2 expr inh inconclusive, HepG2 viability 11.2µM
O=C(COc1ccc(/C=N/NC(=O)c2cc3ccccc3o2)cc1Br)Nc1ccccc1	ATXN viability 10µM, TGFb inhibitor 3.5µM, ATXN2 expr inh inconclusive
COc1ccc(OCC(=O)N/N=C/c2cccc3cccnc23)cc1	ATXN2 expr inh inconclusive (no result: Apoferritin bind)
CC1CCCCN1CCCNC(=O)c1ccc2c(c1)sc1nc(-c3ccc(F)cc3)cn12 (stereo not given)	ATXN viability 31.6µM, TGFb inhibitor inconclusive, ATXN2 expr inh 14.1µM, Apoferritin bind inconclusive, HepG2 viability 12.6µM
O=C1C=CC(=O)N1CCCCCCN1C(=O)C=CC1=O	TGFb inhibitor 4.5µM, ATXN2 expr inh inconclusive (no result: ATXN viability)
CC1(C(=O)O)NCCc2cc(O)c(O)cc21 (stereo not given)	none (no result: ATXN viability, TGFb inhibitor, ATXN2 expr inh, HepG2 viability)
O=C(CNC(=O)c1cccc(Br)c1)N/N=C/c1ccc[nH]1	Apoferritin bind inconclusive
CCC(CNc1cc(OC)cc2cccnc12)NC1CCCCC1 (stereo not given)	ATXN viability 17.8µM, TGFb inhibitor inconclusive (no result: ATXN2 expr inh)
CCC(C)[C@@H](NC(=O)OC(C)(C)C)c1nnc(S(=O)(=O)Cc2cccc(C)c2)o1 (stereo not given in full)	TGFb inhibitor 8.9µM, ATXN2 expr inh inconclusive, Apoferritin bind inconclusive (no result: ATXN viability)
CN(CC(=O)Nc1ccccc1Cl)C(=O)COC(=O)c1ccc(-c2ccc(O)cc2)cc1	ATXN viability inconclusive, ATXN2 expr inh inconclusive (no result: Apoferritin bind)
COc1cc(OC)c(Nc2c3c(nc4nc(-c5cccs5)nn24)CCCC3)cc1Cl	ATXN viability 28µM, TGFb inhibitor inconclusive
CC1(c2nnnn2Cc2ccccc2)CCC(=O)N1CCCn1ccnc1 (stereo not given)	none (no result: TGFb inhibitor, Apoferritin bind, HepG2 viability)
Cn1nc([N+](=O)[O-])nc1S(C)(=O)=O	ATXN viability inconclusive, TGFb inhibitor 13µM, ATXN2 expr inh inconclusive, HepG2 viability 20µM
O=S(=O)(Nc1cccc2cccnc12)c1ccccc1Br	TGFb inhibitor 6.31µM (no result: ATXN viability, ATXN2 expr inh, Apoferritin bind)
COc1ccc(C(NC(=O)C2CCN(CCOc3ccc(Cl)cc3Cl)CC2)c2ccccn2)cc1 (stereo not given)	ATXN viability inconclusive, TGFb inhibitor inconclusive, ATXN2 expr inh inconclusive (no result: Apoferritin bind)
Cc1ccc2c(CNCc3cccs3)c(C(=O)O)n(Cc3ccc(F)cc3)c2c1	ATXN viability inconclusive, TGFb inhibitor inconclusive
COc1ccccc1NCc1ccc([N+](=O)[O-])s1	Apoferritin bind inconclusive
CC(C)(C)S(=O)N1Cc2cc(C(=O)NCc3ccc4c(c3)OCO4)nc(-c3cccc(-c4cc5ccccc5o4)c3)c2[C@@H]1CCO (stereo not given in full)	TGFb inhibitor inconclusive, ATXN2 expr inh 22.4µM (no result: ATXN viability, Apoferritin bind)
COc1ccc(-c2nc3c4ccccc4ccn3c2CN2CCCCC2)cc1	ATXN viability inconclusive
Cc1ccc(C(C)C)c(OCc2ccc(C(=O)N/N=C/c3ccc(O)cc3O)cc2)c1	ATXN viability inconclusive, TGFb inhibitor inconclusive, ATXN2 expr inh 10µM
O=C(COCC(=O)Nc1cccc(C(F)(F)F)c1)Nc1cccc(C(F)(F)F)c1	Apoferritin bind inconclusive, HepG2 viability 22.4µM
